This is a sample that favours compounds with a hit; in the whole collection about 1.4% have one here.
LDHA block – qHTS assay for inhibitors of human lactate dehydrogenase | purified LDHA, NADH/diaphorase-resazurin fluorescence; stronger effect = lower value | actives 0.15% (n = 480,000) | activity change, % (values are at about 110 or 230 µM); in the data active = activity change below about -30%; inconclusive = mostly about -25% to -30%;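 also: plate controls were DMSO wells for no effect and wells without enzyme for full effect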
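Remaining NADH was detected by diaphorase (0.133 mg/mL) converting 37 µM resazurin to fluorescent resorufin, read at 0 and 20 minutes. The preceding 5-minute room-temperature reaction used 2 nM LDHA, 0.2 mM sodium pyruvate and 0.06 mM NADH at pH 7.4.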
PKM2 act – qHTS Assay for Activators of Human Muscle isoform 2 Pyruvate Kinase. actives 0.34% (n = 260,000). Potency, µM (series often up to 57.5 µM), without a hit: at the top dose activation, actives largely listed as activators. Pyruvate kinase PKM (Homo sapiens), P14618. purified PKM2, Kinase-Glo ATP luminescence, activation; response scale: 0% is enzyme alone, no compound; also: potency is read from the fitted curve at half-maximal effect; nearly all actives have a fitted effect of over 55% in size
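Purified hPK-M2 (>95% pure) converted ADP (0.1 mM final) to ATP with 0.5 mM PEP in 50 mM imidazole pH7.2, KCl, MgCl2, Tween 20, BSA; 1 h at room temperature. ATP detected by Kinase-Glo luminescence.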
mIDH1 inhibitor – qHTS for Inhibitors of mutant isocitrate dehydrogenase 1 (IDH1): qHTS | AID 602179, 2012 | actives 0.093% (n = 390,000) | Isocitrate dehydrogenase [NADP] cytoplasmic (Homo sapiens), O75874 | Potency, µM (highest dose often 76.6 µM), without a hit: at the top dose activity change, negative = inhibition, actives largely listed as inhibitors | IDH1-R132H enzyme, NADPH consumption, diaphorase/resazurin fluorescence; also: potency is read from the fitted curve at half-maximal effect; nearly all actives have a fitted effect of over 65% in size
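IDH1-R132H (0.5 ug/mL dispensed) in pH 7.5 Tris buffer was preincubated 30 min with compound, then given a substrate mix of 0.016 mM NADPH and 2 mM alpha-KG for 80 min at room temperature; remaining NADPH was read by diaphorase/resazurin fluorescence.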
GLS inhibitor – qHTS for Inhibitors of Glutaminase (GLS); Glutaminase kidney isoform, mitochondrial (Homo sapiens), O94925; GLS enzymatic activity, qHTS titration; Potency, µM (highest dose often 45.5 µM), inactives show at the highest dose activity change, negative = inhibition, usual class: inhibitors; actives 0.21% (n = 410,000); AID 624170, 2012; also: potency is read from the fitted curve at half-maximal effect
Target sequence (O94925 whole entry, looked up, canonical isoform): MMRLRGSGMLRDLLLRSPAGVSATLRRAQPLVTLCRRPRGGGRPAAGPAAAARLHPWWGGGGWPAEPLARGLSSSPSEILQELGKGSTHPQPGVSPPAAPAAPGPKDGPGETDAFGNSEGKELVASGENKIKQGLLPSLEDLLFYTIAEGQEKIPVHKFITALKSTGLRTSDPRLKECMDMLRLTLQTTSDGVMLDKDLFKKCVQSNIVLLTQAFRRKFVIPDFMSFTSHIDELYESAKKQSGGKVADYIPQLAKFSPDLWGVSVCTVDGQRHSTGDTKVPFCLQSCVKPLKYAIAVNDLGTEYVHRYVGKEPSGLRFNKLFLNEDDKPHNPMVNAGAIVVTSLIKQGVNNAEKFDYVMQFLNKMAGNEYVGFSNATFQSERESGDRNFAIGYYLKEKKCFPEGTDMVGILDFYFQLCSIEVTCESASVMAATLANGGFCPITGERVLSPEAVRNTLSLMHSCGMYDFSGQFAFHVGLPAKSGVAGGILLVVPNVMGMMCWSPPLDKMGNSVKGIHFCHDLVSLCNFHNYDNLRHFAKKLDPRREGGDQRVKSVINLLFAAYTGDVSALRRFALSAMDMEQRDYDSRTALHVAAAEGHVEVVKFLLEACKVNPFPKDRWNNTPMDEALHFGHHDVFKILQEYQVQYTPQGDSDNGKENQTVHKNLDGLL
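Enzyme dispensed in phosphate buffer (45 mM, pH 8.2, 0.02% Tween-20), compounds pinned in, then 1 mM L-glutamine solution and the glutamate oxidase–HRP–Amplex Red mix added; fluorescence read immediately and again after 30 min at room temperature.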
TrxR1 inh – qHTS Assay for Inhibitors of Mammalian Selenoprotein Thioredoxin Reductase 1 (TrxR1): qHTS; Thioredoxin reductase 1, cytoplasmic (Rattus norvegicus), O89049; recombinant rTrxR1, NADPH fluorescence consumption, selenite substrate; Potency, µM (top dose mostly 114 µM), for inactives: top-dose activity change, negative = inhibition, hits mostly inhibitors; actives 1% (n = 390,000); also: potency is read from the fitted curve at half-maximal effect; nearly all actives have a fitted effect of over 65% in size
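Rat TrxR1 (90 nM in the dispensed reagent) was pre-reduced with 400 uM NADPH for 5 min at room temperature, then incubated with compound for 15 min. After 400 uM selenite was added, NADPH fluorescence (Ex 340/Em 450 nm) was followed for 8 min.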
TrxR1 substrate – qHTS Assay for Substrates of Mammalian Selenoprotein Thioredoxin Reductase 1 (TrxR1): qHTS. Potency, µM (doses to about 114 µM), inactives show top-dose activity change, negative = substrate turnover. AID 588456, 2011. purified TrxR1 substrate turnover, NADPH consumption readout. actives 0.01% (n = 390,000); also: potency is read from the fitted curve at half-maximal effect; nearly all actives have a fitted effect of over 50% in size
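Rat TrxR1, dispensed at 90 nM, was prereduced with 400 uM NADPH (final) for 5 min at ~22 deg C, then incubated with compound 15 min before 400 uM selenite. A first-read NADPH fluorescence drop versus no-compound background flagged substrates.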
The depositor's hits bear a star; u = inconclusive; x = no result given; [ ] = remark or other dose. Unless noted, calls follow the shape of the dose curve; as a rule, active = well fitted curve in the direction sought with a large enough effect; inconclusive = small, poorly fitted or top-dose-only effect, or another doubt; inactive = no such curve, though single readings can be large; an effect the other way counts as inactive or inconclusive. Unless noted, % is scaled to controls: 0 for no effect and ±100 for the full control effect.

SMILES	LDHA block	PKM2 act	mIDH1 inhibitor	GLS inhibitor	TrxR1 inh	TrxR1 substrate
CCN1C(=O)/C(=C\C(=O)c2cccs2)c2cc(Br)ccc21	7	u	-3%	0%	18µM*	-5%
O=C1CSC(c2ccc(Br)cc2)N1c1cccc(C(F)(F)F)c1 (stereo not given)	7	x	x	x	x	x
COc1ccc(CCNC(=O)Cc2c(C)c3c(OC)cc(OC)cc3oc2=O)cc1	6	x	x	x	x	x
Cc1oc2c(C)c(O)ccc2c(=O)c1N1C(=O)c2ccccc2C1=O	-5	6%	5%	11%	-8%	-9%
Cc1csc(CNC(=O)c2sccc2C)n1	0	x	x	x	x	x
O=C(/C=C/c1c(Cl)cccc1Cl)c1cccc(O)c1	5	x	x	x	x	x
CN(C)CCN(C(=O)CCS(=O)(=O)c1ccccc1)c1nc2cc3c(cc2s1)OCO3	-7	10%	1%	11%	-29%	-7%
COc1ccc2[nH]c(=O)c(CN(Cc3ccco3)Cc3nnnn3Cc3ccccc3)cc2c1	7	-4%	12%	7%	u	4%
CCN1CCN(C(c2ccccc2F)c2c(O)cc(C)n(CCOC)c2=O)CC1 (stereo not given)	-5	x	1%	8%	u	5%[57.1 µM]
Cc1ccccc1CS(=O)(=O)c1nnc([C@H](Cc2ccccc2)NC(=O)OC(C)(C)C)o1	-4	25%	-5%	-7%	0.63µM*	0%
S=c1[nH]nc(-c2ccccc2)n1/N=C/c1cccc(Cl)c1	-5	-3%	1%	-15%	-6%	3%
CC(C)n1c(SCC(=O)Nc2ccccc2)nc2c1c(=O)n(C)c(=O)n2C	2	14µM*	1%	-15%	22%[57.1 µM]	3%[57.1 µM]
Cc1ccc(-c2nn3c(-c4ccccc4)nnc3c3ccccc23)cc1	-7	x	-9%	0%	60%	152%
Cc1ccccc1OCC(=O)NN1C(=O)C2C3C=CC(O3)C2C1=O (stereo not given)	-3	0%	-3%	1%	32µM*	-5%[57.1 µM]
O=C(NC(NC1CCS(=O)(=O)C1)C(=O)c1cccs1)c1ccccc1 (stereo not given)	-2	1%	-1%	1%	-17%	-4%
O=C(CN1C(=O)NC2(CCCCC2)C1=O)Oc1ccc2ccc(=O)oc2c1	-2	x	17%	8%	50µM*	379%
CC(=O)c1sc(N/N=C2\CC3CC2C(C)C3(C)C)nc1C (stereo not given)	4	26%	6%	12%	11µM*	-6%
O=C(O)CCc1ccc(-c2ccccc2)n1-c1ccc(C(=O)O)cc1	2	x	1%	-7%	79µM*	5%
CCOC(=O)/C=C/C(=O)OCC(=O)Nc1cccc(Cl)c1Cl	-12	28%	-13%	11%	14µM*	1%
O=C(N/N=C/c1ccc([N+](=O)[O-])o1)c1sc2ccccc2c1Cl	1	10%	6%	-1%	79µM*	5%
CC(=O)Nc1ccc(NC(=S)NC(=O)/C=C/c2ccco2)cc1	0	-1%	0%	-25%	40µM*	2%
O=C(O)c1ccc(NC(=O)c2ccc(Br)o2)c(NC(=O)c2ccc(Br)o2)c1	-1	x	x	x	x	x
COC(=O)c1cn[nH]c1NC(=S)Nc1ccccc1C	-9	0%	5%	7%	0.79µM*	10%
Cc1ncc(-c2ccc(S(=O)(=O)Nc3ccc(C)c(F)c3)cc2)o1	-31*	x	x	x	x	x
Cc1ccc2c(C)c(C(=O)Nc3nc(-c4ccc(C)s4)ns3)oc2c1	-33*	x	x	x	x	x
CC(C)(C)c1cc(-c2cc(Br)c(O)c(C(C)(C)C)c2)cc(Br)c1O	5	x	x	x	x	x
